Efa HMGR inh: blocks class II HMG-CoA reductase of Enterococcus faecalis. purified E. faecalis HMGR, NADPH absorbance 340 nm kinetic. inhibition, % at 10 µM. 190,000 tested, 0.41% active. AID 1066;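 active means inhibition above a set limit, the median over all tested compounds plus 3 SD, cut at about 9.5% in these data; inconclusive means no clear call, values can overlap the other calls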;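 further: enzyme runs in reverse so mevalonate oxidation gives rising NADPH absorbance; 0% = complete reaction with DMSO and 100% = background rate lacking mevalonate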
TNF necrop inh: blocks TNF-alpha induced death of Jurkat FADD-/- cells; Jurkat FADD-/- TNF necroptosis rescue, ATP luminescence, 24 h; 0 = TNF only, 100 = no-TNF cells; activation (protection from cell death), % at 10 µM; 220,000 tested, 0.068% active;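 active means activation, meaning protection from cell death, of at least 50% relative to plate controls; inactive means activation below 50%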;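 further: necroptosis triggered by 40 ng/mL TNF-alpha added together with compound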
L929 necroptosis: blocks zVAD induced death of L929 cells | L929 zVAD necroptosis rescue, ATP luminescence, 24 h; with zVAD 60 µM | viability rescue, % at 10 µM | 220,000 tested, 0.38% active | AID 1377;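 active means activation, scaled between plate controls, above about 75%, limit read from the data; inactive means activation under that limit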;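 further: 0% = zVAD with DMSO and 100% = DMSO alone without zVAD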
ROMK mod: modulators of human ROMK potassium channel; Tet-inducible ROMK, thallium flux fluorescence; actives lie on both sides; B-score at 10 µM; P48048; 130,000 tested, 2% active;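 active means signal ratio slope over the read window, or its plate-corrected B-score, at least 3 SD from the plate mean, either direction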;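 further: B-score of the F/F0 ratio slope over 7 to 12 s after thallium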
Target sequence (P48048 whole entry, looked up): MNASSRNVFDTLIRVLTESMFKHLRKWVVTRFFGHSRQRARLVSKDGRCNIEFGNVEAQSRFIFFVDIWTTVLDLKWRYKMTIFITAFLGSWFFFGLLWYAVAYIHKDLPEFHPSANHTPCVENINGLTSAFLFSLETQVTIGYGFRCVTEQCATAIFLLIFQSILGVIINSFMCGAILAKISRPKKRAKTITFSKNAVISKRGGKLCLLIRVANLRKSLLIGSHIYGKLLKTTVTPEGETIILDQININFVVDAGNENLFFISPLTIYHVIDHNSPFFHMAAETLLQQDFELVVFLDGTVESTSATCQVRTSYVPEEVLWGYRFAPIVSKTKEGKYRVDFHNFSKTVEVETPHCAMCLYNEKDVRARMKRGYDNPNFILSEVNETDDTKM
14-3-3 Bad inh: disrupts binding of bovine 14-3-3 zeta to phospho-Bad peptide | P63103 | TR-FRET 14-3-3zeta/Dy647-pBad peptide displacement, 1 h | inhibition, % at 21.7 µM | 220,000 tested, 0.71% active | AID 781;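 active means inhibition above about 70%, limit read from the data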;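 further: 0% = full 14-3-3 plus peptide FRET controls and 100% = background without 14-3-3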
Target sequence (P63103 whole entry, looked up): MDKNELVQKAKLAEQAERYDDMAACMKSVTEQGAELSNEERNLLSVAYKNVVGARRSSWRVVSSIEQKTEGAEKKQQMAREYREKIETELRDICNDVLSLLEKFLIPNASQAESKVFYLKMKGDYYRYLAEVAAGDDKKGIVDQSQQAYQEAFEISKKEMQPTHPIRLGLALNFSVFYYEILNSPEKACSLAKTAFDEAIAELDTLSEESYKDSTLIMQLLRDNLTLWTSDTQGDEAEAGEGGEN
m-calpain inh: inhibitors of pig calpain II | inhibition, % at 16 µM | AID 1236 | 220,000 tested, 0.37% active | purified calpain II, fluorogenic peptide substrate, 30 min;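 active means inhibition above about 50%, limit read from the data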
ROMK hit retest: retested hit modulating human ROMK potassium channel | 3,000 tested, 54% active | normalized thallium flux (F/F0 slope) at 10 µM | ROMK thallium flux, fluorescence ratio; hits give low values | shares compounds with ROMK mod;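 active means Flux at 10 µM at least 3 SD below or above vehicle control mean in one or both replicates; inconclusive means no clear call, values can overlap the other calls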
The depositor's hits bear a star; ? = inconclusive; . = not tested or not shown; ! = not active in a repeat. Hits are enriched below; roughly 3% of the tested compounds scored in any of these assays.

SMILES | Efa HMGR inh | TNF necrop inh | L929 necroptosis | ROMK mod | 14-3-3 Bad inh | m-calpain inh | ROMK hit retest
COc1ccc2nc3c(cc2c1)c(NC(=O)c1cccs1)nn3CC(C)C | 0 | 7 | 1 | . | 14 | -73 | 0.072
Cc1ccc2[nH]cc(C(=O)CCl)c2c1 | -3 | -15 | 2 | -4.2* | 2 | -3 | 0.055*
CCCCCC(=O)Nc1ccccc1N1CCOCC1 | -2 | 1 | 0 | -0.2 | -15 | 4 | .
O=C1/C(=C/c2ccccc2)Nc2ccccc21 | -2 | -11 | 3 | . | 4 | -10 | 0.023*
CCOC(=O)c1ccc(Nc2sc(C(=O)c3cccc([N+](=O)[O-])c3)c(N)c2C#N)cc1 | . | -12 | 1 | . | 54 | 6 | .
COc1ccccc1NC(=O)CSc1nc2ccccc2cc1Cc1ccccc1 | -6 | 0 | 0 | . | -16 | 23 | .
Clc1ccc(CN2C3=NCCN3c3ccccc32)cc1Cl | -7 | 4 | -1 | -2.8* | -4 | -26 | 0.06*
COc1ccc(OCC(O)Cn2c(=N)n(Cc3ccccc3)c3ccccc32)cc1 (centres undefined) | 2 | -1 | 4 | -7* | -11 | 21 | 0.048*
CCOC(=O)c1nn(-c2ccc(F)cc2)c(=O)c2c(N)scc12 | -3 | 0 | 1 | 0.89 | -11 | -28 | .
O=C(Nc1nc(-c2cccs2)c(C(=O)C(F)(F)F)s1)c1ccccc1 | -2 | -1 | -1 | -6.5* | 12 | 18 | 0.054*
COc1ccc(OC)c(NC(=O)c2cccc(S(=O)(=O)N(Cc3ccccc3)c3ccccc3OC)c2)c1 | -4 | 6 | 0 | . | 12 | -8 | 0.078
CCOc1ccc(C(=O)c2cc([N+](=O)[O-])ccc2N2CCOCC2)cc1 | -2 | -13 | -1 | 6.7* | 2 | 3 | 0.086
COc1cccc(/C=c2\sc3nc(-c4cccs4)nn3c2=O)c1OC | -5 | 0 | 2 | . | 10 | -15 | 0.082
COc1ccc(C2=NOC(COc3ccc4c(C)cc(=O)oc4c3)C2)c(OC)c1 (centres undefined) | . | -17 | -1 | . | 2 | 24 | .
CC1(C)Cc2c(C#N)c(N3CCN(C(=O)c4ccco4)CC3)nc(-c3ccco3)c2CS1 | -9 | -2 | 0 | 2 | -1 | -75 | .
CC(C)(C)NC(=O)NC(=O)CSc1nnc(COc2ccccc2Cl)o1 | -4 | -1 | 74 | 0.11 | 16 | -16 | .
Clc1ccc2nc(CSCc3ccccc3)cn2c1 | -4 | 1 | 1 | -0.56 | -15 | -14 | .
CN(C)CCC(=O)c1cccc(Br)c1 | 0 | 2 | 3 | -0.89 | -12 | -17 | .
COc1ccc(/C=c2\s/c(=C/C(=O)c3ccc(C)cc3)[nH]c2=O)cc1OC | -5 | 4 | 3 | . | 6 | -40 | .
O=C(Cn1c(C(F)(F)F)nc2ccccc21)N=Nc1c(O)[nH]c2ccc(Br)cc12 | -1 | 0 | 0 | 0.54 | 1 | -32 | .
Nc1[nH]n(-c2ccccc2)c(=O)c1N=Nc1ccc2c(c1)OCO2 | . | 0 | -1 | . | 0 | 7 | 0.086
CCn1cc(C(=O)NCc2ccc(C)o2)c2cc(OC)c(OC)cc2c1=O | -6 | -1 | 1 | . | -7 | -10 | ?
CN(c1cccc(NC(=O)c2ccc(N(C)S(=O)(=O)c3ccccc3)cc2)c1)S(C)(=O)=O | -6 | -4 | 1 | . | -4 | 24 | .
O=C(Nc1cccc(S(=O)(=O)N2CCCCCC2)c1)c1ccc2c(c1)OCO2 | -3 | 2 | 0 | -3.6* | 78* | 37 | 0.077
COc1cccc(/C=C/C(=O)c2c(O)cc(C)oc2=O)c1O | -3 | -4 | 1 | -5.9* | -4 | -17 | 0.057*
SMILES | Efa HMGR inh | TNF necrop inh | L929 necroptosis | ROMK mod | 14-3-3 Bad inh | m-calpain inh | ROMK hit retest
Cc1cc2cc(CN(CCN(C)C)C(=S)NCc3ccco3)c(=O)[nH]c2cc1C | -1 | 3 | -1 | -3.7* | -11 | -36 | 0.059*
O=C(O)c1ccc(-c2nc(-c3ccc(Cl)cc3)cs2)cc1 | 2 | 1 | 1 | -0.45 | -2 | -23 | .
c1ccc(CC2CCN(C(c3cccs3)c3nnnn3C3CCCC3)CC2)cc1 (centres undefined) | -3 | 1 | 0 | 0.91 | -2 | 10 | .
O=C(N/N=C1\CCc2ccccc21)c1ccccc1Cl | -4 | -1 | 2 | -0.25 | -7 | 2 | .
O=C(Nc1cnn(Cc2c(Cl)cccc2Cl)c1)c1ccc([N+](=O)[O-])cc1 | -2 | 0 | 0 | 1.2 | 8 | 19 | .
Cc1ccc(NC(=O)CCN2CCN(C/C=C/c3ccccc3)CC2)cc1C | 2 | 2 | 3 | -3.1* | 13 | -11 | 0.048*
O=C(c1cc2ccccc2c(=O)o1)N1CCCCCC1 | 2 | 1 | . | -1.8 | -11 | 3 | .
COc1cc(C(=O)NCCCNc2nc3cc(C)cc(C)c3cc2C#N)cc(OC)c1OC | -8 | -2 | 1 | . | 7 | -342 | .
Brc1ccc(N=C/C=C/C=C/Nc2ccc(Br)cc2)cc1 | -8 | -2 | 0 | . | 22 | 0 | ?
O=C(/C=C/c1ccncc1)c1ccc2c(c1)OCCO2 | 0 | -9 | -1 | -2.7* | -10 | -37 | 0.053*
CS(=O)(=O)n1nc(OC(=O)c2cccc3ccccc23)cc1N | -4 | -4 | 0 | -2.1 | 0 | -44 | .
Nc1nc(CN2CCN(C(=O)c3ccco3)CC2)nc(Nc2cccc(Cl)c2)n1 | -2 | -1 | -2 | -1.8 | 10 | 16 | .
O=C(/C(C=Nc1ccc(F)cc1)=C(/O)c1ccco1)C(F)(F)F | -3 | -2 | 0 | . | 10 | 13 | .
COc1ccc2[nH]c(CN3CCN(C(C)C)C(CCO)C3)c(C)c2c1 (centres undefined) | -2 | 2 | 1 | -7.8* | 0 | 13 | 0.074
Cc1cc(C)c(C)c(S(=O)(=O)NC2CCN(Cc3ccccc3)CC2)c1C | 0 | 5 | 2 | -4* | -20 | 22 | 0.063*
Cc1noc(C)c1COc1cccc(C(=O)N2CCc3ccccc32)c1 | -4 | -2 | -1 | -0.66 | -3 | 8 | .
O=[N+]([O-])c1ccc(-c2ccc(/C=N/Nc3nc(NCc4ccccc4)nc(N4CCOCC4)n3)o2)cc1 | 0 | -6 | 7 | -3.9* | -1 | -137 | 0.063*
CCS(=O)(=O)N1CCN(c2ccc([N+](=O)[O-])c(NC(C)c3ccccc3)c2)CC1 (centres undefined) | -1 | -6 | -1 | . | -2 | 35 | .
COc1ccc(C(=O)NCc2ccc(S(N)(=O)=O)cc2)cc1[N+](=O)[O-] | -5 | -1 | -1 | -13* | -1 | 12 | 0.089
CN1CCC2(CC1)C1CN(C)CC=C1C(C#N)=C(N)C2(C#N)C#N (centres undefined) | -11 | 0 | 1 | -3.4*! | -10 | -64 | 0.057*

Screens (PubChem)
